Measured values from PubChem BioAssay (NCATS).
Records with an inconclusive call do not appear. The source made the active and inactive calls. Calls come from the whole dose curve; as a rule, active = well fitted inhibition curve with a large enough effect; inconclusive = small, poorly fitted or top-dose-only effect; inactive = flat fitted curve, though single readings scatter. Peptide text beside a SMILES is read from it. * marks the point of attachment. Cbz = O=C(OCc1ccccc1)*; CH2F = FC*

The molecules below were run on CRL-7250 (assay: qHTS assay to identify novel small-molecules to repurpose for Merkel cell carcinoma treatment (AID 1296009; note: nearly all actives have a fitted effect of over 60% in size)). Conditions: MCC and control cell lines, CellTiter-Glo viability, 72 h; series mostly up to 92 µM; activity change, negative = cytotoxicity: at the top concentration.
Outline: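 Luminescence from CellTiter-Glo, read 10 min after addition at room temperature, reported viability following a 72 hr, 37 degree celsius treatment with NPC or MIPE compounds in titration; values normalized to plate controls.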

| Compound | outcome |
| --- | --- |
| N#CCc1ccc(O)cc1O[C@@H]1O[C@H](CO)[C@@H](O)[C@H](O)[C@H]1O | inactive |
| CC1(C)OC[C@H](NC(=O)Nc2ccc(Br)cc2Br)[C@H](c2ccccc2)O1 | inactive |
| C[C@@H]1C(=O)O[C@H]2[C@H]1CC[C@@]1(C)C(=O)C=C[C@](C)(O)[C@H]21 | inactive |
| C/C=C/C=C/C(O)=C1/C(=O)[C@]2(C)C3/C(=C(O)/C=C/C=C/C)C(=O)C4(C)C1[C@]1(C)O[C@@]4(O)[C@@]3(C)O[C@@]12O | inactive [at 17.4 µM] |
| COc1cc(C(O)C(CO)Oc2ccc(CCCO[C@@H]3O[C@@H](C)[C@H](O)[C@@H](O)[C@H]3O)cc2OC)ccc1O (some centres undefined) | inactive [at 17.4 µM] |
| NC(=O)[C@H](O[C@@H]1O[C@H](CO)[C@@H](O)[C@H](O)[C@H]1O)c1ccccc1 | inactive |
| C=C(C(=O)O)[C@@H]1CC[C@H](C)[C@@H]2CC(=O)C(C)=C2C1 | inactive |
| CC1=CC(=O)[C@]2(O[C@@H]3O[C@@H](C)[C@H](O)[C@@H](O)[C@H]3O)C=CO[C@@H](O[C@@H]3O[C@H](CO)[C@@H](O)[C@H](O)[C@H]3O)[C@H]12 | inactive [at 17.4 µM] |
| CC(C)CC(=O)NCCn1cc(C(=O)O)c(=O)cc1C(O)c1ccccc1 (centres undefined) | inactive |
| COc1cc(NC(=O)c2cccc(-n3cc(NC(=O)Nc4cccc(C)c4)cn3)c2)cc(OC)c1OC | inactive |
| O=[N+]([O-])c1ccc(Oc2ccc3c(c2)CCC(c2ccccc2)O3)nc1 (centres undefined) | inactive |
| COC1OC(O)C2(CCC3(O2)C(C)CC2OC(=O)C4(C)CCCC3(C)C24)C1O (centres undefined) | inactive |
| C=C1C(O)CC2C(C(=O)O)=COC(O[C@@H]3O[C@H](COC(=O)c4ccc(O)cc4)[C@@H](O)[C@H](O)[C@H]3O)C12 (some centres undefined) | inactive [at 17.4 µM] |
| CC/C=C\CC1C(=O)C=CC1(CCCCC1CCC(=O)O1)OC(C)=O (centres undefined) | inactive |
| O=C(Nc1ccc(-c2ccc(Cl)c(Cl)c2)cc1)C1=C(O)c2ccccc2S(=O)(=O)N1 | inactive |
| C=CC1(C)C=C2C(O)CC3C(C)(C(=O)O)CCCC3(C)C2CC1 (centres undefined) | inactive |
| COc1cc(C[C@H]2COC(=O)[C@@H]2Cc2ccc(O)c(OC)c2)ccc1O | inactive |

| Compound | outcome |
| --- | --- |
| COc1ccc(S(=O)(=O)Nc2c(C)cc(C)cc2C)cc1 | inactive |
| CC1CCC2C(C)(C)C(O)CCC2(C)C12Cc1c(O)cc3c(c1O2)CN(C(CCCN=C(N)N)C(=O)O)C3=O (centres undefined) | inactive [at 17.4 µM] |
| CC(=O)O[C@@H]1[C@H]2[C@@H](OC(=O)c3ccccc3)[C@@H](C)C[C@]2(O)[C@H](OC(C)=O)[C@@]2(C)[C@@H]3CC(C)(C)C(=O)[C@]3(OC(C)=O)C[C@@]12C | inactive [at 17.4 µM] |
| COC(=O)C1=CO[C@@H](O[C@@H]2O[C@H](CO)[C@@H](O)[C@H](O)[C@H]2O)[C@H]2[C@@H]1CC(OC)O[C@@H]2C (some centres undefined) | inactive [at 17.4 µM] |
| O=C(O)c1cc(-c2c(-c3ccccc3)nn3ccccc23)n[nH]c1=O | inactive |
| CN1CCN(C2=Nc3ccccc3Nc3ccc(OS(=O)(=O)C(F)(F)F)cc32)CC1 | inactive |
| CC1=C[C@@H]2[C@H]3[C@@H]4O[C@@](C)(CC[C@H]4O)[C@H]3CC(=O)[C@]23C(=O)N[C@@H](CC(C)C)[C@@H]3[C@@H]1C | inactive |
| C=C1CCC2C(C)(COC3OC(COC(=O)CC(=O)O)C(O)C(O)C3O)CCCC2(C)C1CCC1=CCOC1=O (centres undefined) | inactive [at 17.4 µM] |
| COc1cc(C2c3cc(O)c(OC)cc3CC(CO)C2CO)ccc1O (centres undefined) | inactive |
| CC(C)=C[C@@H]1[C@H](CO[C@@H]2O[C@H](CO)[C@@H](O)[C@H](O)[C@H]2O)C1(C)C | inactive |
| COc1ccc(CCC(=O)O)c(O[C@@H]2O[C@H](CO)[C@@H](O)[C@H](O)[C@H]2O)c1 | inactive |
| COC(=O)C1=C2Nc3ccccc3C23CCN2CCCC(C(C)O)(C1)C23 (centres undefined) | inactive |
| COC(=O)CC[C@H](NC(=O)[C@H](CC(C)C)NC(=O)OCc1ccccc1)C(=O)N[C@@H](Cc1cnc[nH]1)C(=O)N[C@@H](CC(=O)OC)C(=O)CF (Cbz-LE(OMe)HD(OMe)-CH2F) | inactive [at 9.27 µM] |
| O=C(O)/C=C/c1ccc(O)c(O[C@@H]2O[C@H](CO)[C@@H](O)[C@H](O)[C@H]2O)c1 | inactive |
| CC1(C)C2CCC1(C)C(OC(=O)C(O)(CC(=O)O)CC(=O)O)C2 (centres undefined) | inactive |
| COC(O)(CC(C)C)C1Oc2cc(C)[nH]c(=O)c2O1 (centres undefined) | inactive |
| CCC[C@@H]1C[C@@H](C(=O)N[C@@H]([C@H]2O[C@H](SC)[C@H](O)[C@@H](O)[C@@H]2O)[C@@H](C)O)N(C)C1 | inactive |
